A selection: hits, their analogues and other compounds. The true share with any hit is near 5.2%.
Sfp inh: qHTS Assay for Inhibitors of Bacillus subtilis Sfp phosphopantetheinyl transferase (PPTase). 4'-phosphopantetheinyl transferase ffp (Bacillus subtilis), Q9F4F7. AID 1490, 2009. Potency, µM, without a hit: largest response in the series, negative = inhibition, hits mostly inhibitors. 310,000 compounds, 3.5% hits. Biochemical Sfp PPTase activity, qHTS;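 note: the enzyme is Sfp with the accession as filed and its product quenches rhodamine fluorescence; potency is the fitted concentration of half-maximal effect; 0% = enzyme reaction without inhibitor and -100% = no enzyme wells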
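Step 1, compound plus 15 nM Sfp-PPTase, 15 min, room temperature. Step 2, add rhodamine-CoA (5 uM) and BHQ-2-YbbR (12.5 uM). Step 3, read 525/598 nm fluorescence at 0 and 30 min.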
IDH1 R132H inh: qHTS for Inhibitors of mutant isocitrate dehydrogenase 1 (IDH1): qHTS. Potency, µM (doses to about 76.6 µM), inactives show top-dose activity change, negative = inhibition, usual class: inhibitors. AID 602179, 2012. 390,000 compounds, 0.093% hits. IDH1-R132H enzyme, NADPH consumption, diaphorase/resazurin fluorescence; note: potency is the fitted concentration of half-maximal effect; % is set by controls: 0 for no effect and ±100 for the full control effect; nearly all actives have a fitted effect of over 65% in size
Target sequence (O75874 whole entry R132H, stated change not applied): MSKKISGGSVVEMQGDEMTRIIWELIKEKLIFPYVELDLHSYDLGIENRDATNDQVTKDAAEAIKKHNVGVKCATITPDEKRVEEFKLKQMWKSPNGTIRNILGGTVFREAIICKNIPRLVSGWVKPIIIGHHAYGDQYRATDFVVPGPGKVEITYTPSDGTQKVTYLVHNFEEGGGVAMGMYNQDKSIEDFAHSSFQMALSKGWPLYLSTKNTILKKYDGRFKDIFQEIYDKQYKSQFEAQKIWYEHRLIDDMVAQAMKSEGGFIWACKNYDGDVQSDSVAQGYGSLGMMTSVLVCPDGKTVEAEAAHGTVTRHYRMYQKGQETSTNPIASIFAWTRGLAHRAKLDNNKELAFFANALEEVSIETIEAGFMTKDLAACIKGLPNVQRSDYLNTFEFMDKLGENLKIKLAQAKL
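IDH1-R132H (0.5 ug/mL) preincubated 30 min with compound, then NADPH (0.016 mM) and alpha-KG (2 mM) added; 80 min at RT, pH 7.5. Remaining NADPH coupled via diaphorase/resazurin to fluorescence (540/590 nm); concentration-response curves normalized to no-enzyme control.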
PLK1 PBD inh: qHTS for Inhibitors of PLK1-PDB (polo-like kinase 1 - polo-box domain): Primary Screen; Serine/threonine-protein kinase PLK1 (Homo sapiens), P53350; Plk1 PBD binding of FITC phosphopeptide, fluorescence polarization; Potency, µM, for inactives: max response, negative = inhibition, most hits filed as inhibitors; 360,000 compounds, 2.8% hits; note: potency is the fitted concentration of half-maximal effect; series mostly up to about 57 µM; % is set by controls: 0 for no effect and ±100 for the full control effect; nearly all actives have a fitted effect of over 65% in size
TrxR1 substrate: qHTS Assay for Substrates of Mammalian Selenoprotein Thioredoxin Reductase 1 (TrxR1): qHTS. Potency, µM (titrated, usually from 114 µM), inactives show top-dose activity change, negative = substrate turnover. Thioredoxin reductase 1, cytoplasmic (Rattus norvegicus), O89049. purified TrxR1 substrate turnover, NADPH consumption readout. 390,000 compounds, 0.01% hits; note: potency is the fitted concentration of half-maximal effect; % is set by controls: 0 for no effect and ±100 for the full control effect; nearly all actives have a fitted effect of over 50% in size
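Rat TrxR1, dispensed at 90 nM, was prereduced with 400 uM NADPH (final) for 5 min at ~22 deg C, then incubated with compound 15 min before 400 uM selenite. A first-read NADPH fluorescence drop versus no-compound background flagged substrates.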
TrxR1 inh: qHTS Assay for Inhibitors of Mammalian Selenoprotein Thioredoxin Reductase 1 (TrxR1): qHTS; Thioredoxin reductase 1, cytoplasmic (Rattus norvegicus), O89049; 390,000 compounds, 1% hits; recombinant rTrxR1, NADPH fluorescence consumption, selenite substrate; Potency, µM (top dose mostly 114 µM), for the others: at the highest dose activity change, negative = inhibition, most hits filed as inhibitors; note: potency is the fitted concentration of half-maximal effect; % is set by controls: 0 for no effect and ±100 for the full control effect; nearly all actives have a fitted effect of over 65% in size
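Rat TrxR1 (90 nM in the dispensed reagent) was pre-reduced with 400 uM NADPH for 5 min at room temperature, then incubated with compound for 15 min. After 400 uM selenite was added, NADPH fluorescence (Ex 340/Em 450 nm) was followed for 8 min.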
VDR inhibitor: Inhibitors of the vitamin D receptor (VDR): qHTS; 400,000 compounds, 0.93% hits; Vitamin D3 receptor (Homo sapiens), P11473; VDR-SRC2-3 peptide fluorescence polarization, 2 h; Potency, µM, for inactives: max response, negative = inhibition, actives largely listed as inhibitors; note: potency is the fitted concentration of half-maximal effect; % is set by controls: 0 for no effect and ±100 for the full control effect
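Two reagent solutions held at 4 deg C in the dark were dispensed, compounds pinned at 23 nl, and the mixture incubated 2 h at room temperature. Read-out: fluorescence polarization of VDR–SRC2-3 peptide binding.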
USP1 UbRho: Inhibitors of USP1/UAF1: Hit Validation in Primary Assay; shares compounds with VDR inhibitor; Ub-Rhodamine cleavage, fluorescence kinetic read; Potency, µM (titrated, usually from 114 µM), for the others: at the highest dose activity change, negative = inhibition, most hits filed as inhibitors; 50 compounds, 50% hits; AID 540327, 2011
VDR confirm: qHTS for Inhibitors of the vitamin D receptor (VDR): Hit Validation in Primary Screen; shares compounds with VDR inhibitor; VDR-coactivator inhibition assay, qHTS confirmation; Potency, µM, actives largely listed as inhibitors; 840 compounds, 89% hits; note: potency is the fitted concentration of half-maximal effect
VDR FP: qHTS for Inhibitors of the vitamin D receptor (VDR): Hit Validation using a Fluorescein Assay | VDR-coactivator binding, fluorescein fluorescence polarization | shares compounds with VDR inhibitor | AID 602200, 2012 | Potency, µM (series often up to 57.1 µM), for inactives: at the highest dose activity change, negative = inhibition, hits mostly inhibitors | 840 compounds, 48% hits; note: potency is the fitted concentration of half-maximal effect
VDR bla reporter: qHTS for Inhibitors of the vitamin D receptor (VDR): Hit Validation using a Beta-Lactamase Assay; VDR beta-lactamase reporter cells, FRET ratio; cells co-treated with VDR agonist LG190178; shares compounds with VDR inhibitor; Potency, µM (doses to about 46.1 µM), inactives show top-dose activity change, negative = inhibition, hits mostly inhibitors; 840 compounds, 23% hits; note: potency is the fitted concentration of half-maximal effect; % is set by controls: 0 for no effect and ±100 for the full control effect
VDR viability: qHTS for Inhibitors of the vitamin D receptor (VDR): Hit Validation using a Cytotoxicity Assay. shares compounds with VDR inhibitor. cytotoxicity counter-screen, cell viability, qHTS. Potency, µM (doses to about 48.3 µM), for the others: at the highest dose activity change, negative = cytotoxicity, actives largely listed as cytotoxic. 840 compounds, 18% hits;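 note: potency is the fitted concentration of half-maximal effect; plate controls were DMSO for no effect and high-concentration cycloheximide for full effect; nearly all actives have a fitted effect of over 75% in size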
The depositor's hits bear a star; u = inconclusive; x = no result given; [ ] = another dose, or the depositor's remark. Calls come from the whole dose curve; as a rule, active = well fitted curve in the direction sought with a large enough effect; inconclusive = small, poorly fitted or top-dose-only effect, or another doubt; inactive = no such curve, though single readings can be large; an effect the other way counts as inactive or inconclusive.

SMILES | Sfp inh | IDH1 R132H inh | PLK1 PBD inh | TrxR1 substrate | TrxR1 inh | VDR inhibitor | VDR confirm | VDR FP | VDR bla reporter | VDR viability | others
O=C(CN1CCCC2CCCCC21)c1ccc(I)cc1 (stereo not given) | x | x | x | 1% | -31% | x | x | x | x | x
C=C1C2C[C@]3(C4CC5[C@@]6(C)CC[C@H](O)[C@@]5(C3CC2=O)C4[N+]([O-])(CC)C6)[C@@H]1O (stereo not given in full) | 10% | x | x | x | x | 3% | x | x | x | x
c1csc(CN2CC[C@@]3(CCCNC3)C2)n1 | -13% | x | x | x | x | u | x | x | x | x
Cc1ccccc1N1C(=O)NC(=O)/C(=C\c2ccc3c(c2)CCCN3Cc2ccccc2)C1=O | 79µM* | 52µM* | u | -1%[11.4 µM] | -28%[11.4 µM] | 40µM* | 12* | 200% | 38% | 12%
CC(C)n1c(O)c(C2c3cc(Cl)ccc3Oc3[nH]c(=O)n(C(C)C)c(=O)c32)c(=O)[nH]c1=O (stereo not given) | 28µM* | 8% | 1.3µM* | 8%[57.1 µM] | -47% | 8.9µM* | 4.2* | u | 5.2µM* | u
O=S(=O)(/C(=C/c1ccc(C(F)(F)F)cc1)c1nc2ccccc2[nH]1)c1ccccc1 | -19% | -8% | 0% | 10%[57.1 µM] | u | 16µM* | 3.8* | u | 2.3µM* | 8.2µM*
O=C1NC(=O)C(=Cc2ccccc2OCCOc2ccc([N+](=O)[O-])cc2)C(=O)N1 | 50µM* | 0% | 6µM* | 1%[57.1 µM] | u | 45µM* | 27* | 10µM* | 20% | u
COc1cc(/C=C/[N+](=O)[O-])ccc1O | u | -4% | 19µM* | -8% | 3.2µM* | 28µM* | 30* | u | u | u
COC1=CC2C3Cc4ccc(OC)c(O)c4[C@]2(CCN3C)CC1=O (stereo not given in full) | -1% | x | x | x | x | 2% | x | x | x | x
O=C(Nc1cccc(C(F)(F)F)c1)Oc1ccccc1N1CCOCC1 | 9% | -1% | u | 1% | 25% | -20% | x | x | x | x
C=C[C@@H]1CN2CC[C@H]1C[C@H]2[C@H](O)c1ccnc2ccccc12 | 18% | x | x | x | x | 1% | x | x | x | x
CCOc1ccc(N2C(=O)NC(=O)/C(=C\c3cc(OC)c(OC)cc3[N+](=O)[O-])C2=O)cc1 | 45µM* | -2% | 32% | 9%[57.1 µM] | 11µM* | 32µM* | 17* | 13µM* | 26% | 6%
O=C(/C=C/c1ccccc1)c1c(O)n(CCc2ccccc2)c(=O)[nH]c1=O | 8% | 2% | -9% | -15% | u | u | 2* | u | 18µM* | 22%
COc1cc2c(cc1O)[C@H]1Cc3ccc(OC)c(O)c3CN1CC2 | 9% | x | x | x | x | -11% | x | x | x | x | USP1 UbRho=u
CN1C2CC(=O)CC1C(O)C2 (stereo not given) | 15% | x | x | x | x | 0% | x | x | x | x
NC(Cc1cc(O)c(O)cc1O)C(=O)O (stereo not given) | x | x | x | 9%[57.1 µM] | 11µM* | 45µM* | x | x | x | x | USP1 UbRho=12µM*
CCOC(=O)c1c(N)n(Cc2ccco2)c2nc3ccccc3nc12 | u | 2% | -16% | 527% | 71% | -1% | x | x | x | x
O=C1NC(=O)N(c2ccccc2)C(=O)/C1=C\c1ccccc1[N+](=O)[O-] | 22µM* | 8% | u | 9%[57.1 µM] | u | 45µM* | 21* | 28µM* | 24% | 6%
CC/C=C\C/C=C\C/C=C\C/C=C\C/C=C\CCCC(N)=O | -10% | x | x | x | x | -1% | x | x | x | x
O=c1nc(/C=C/c2ccc(Cl)cc2Cl)cc(C(F)(F)F)[nH]1 | -17% | 6% | 27µM* | 10%[2.29 µM] | -15% | 10µM* | 7.5* | 3.2µM* | u | 37%
C=C(C)C(=O)CP(=O)(OCC)OCC | -4% | x | x | x | x | -7% | x | x | x | x
C=CC[C@]1(O)CCC2C3CCC4=CCCCC4C3CCC21C (stereo not given in full) | -9% | x | x | x | x | -11% | x | x | x | x
Nc1ccc2c(c1)Cc1ccccc1-2 | 4% | 3% | -24% | 8% | -1% | -20% | x | x | x | x
O=C(Oc1ccc([N+](=O)[O-])cc1)N1CCN(/[N+]([O-])=N/Oc2ccc([N+](=O)[O-])cc2[N+](=O)[O-])CC1 | x | x | x | 6% | u | x | x | x | x | x
CCN(CC)c1ncnc2c1ncn2[C@@H]1O[C@H](COP(=O)(O)OP(=O)(O)C(Br)(Br)P(=O)(O)O)[C@@H](O)[C@H]1O | x | x | x | 7%[57.1 µM] | 16%[57.1 µM] | 11% | x | x | x | x

Compound activity (PubChem BioAssay)
